# Results as given in PubChem BioAssay (NCATS).
# “And” between values parts separate entries of the source, which are not always exact repeats. Equal values may be shown once. Results filed as inconclusive are left out. More than one record can exist for a structure, and the calls need not agree. The source made the active and inactive calls. The call rests on the fitted dose curve; in most records, active means well fitted curve in the direction sought with a large enough effect; inconclusive means small, poorly fitted or top-dose-only effect, or another doubt; inactive means no such curve, though single readings can be large; an effect the other way counts as inactive or inconclusive.
# Test: Primary qHTS for inhibitors of nuclear receptor binding SET domain protein 2 (NSD2) in an isogenic RCH-ACV NSD2 p.E1099K mutant (9B) (AID 1645876)
# Settings: RCH-ACV NSD2 E1099K (9B) viability, CellTiter-Glo, 72 h; series mostly up to 44.9 µM
# Further: nearly all actives have a fitted effect of over 70% in size.
# Potency means the concentration at half of the fitted maximal effect.
row,SMILES,Potency
1,Cc1cc2nc3c(=O)[nH]c(=O)nc-3n(CC(O)C(O)C(O)CO)c2cc1C (stereo not given),inactive
2,Cc1cccc(-c2[nH]c(C(C)(C)C)nc2-c2ccc3c(c2)OCO3)n1,4.61 µM (active) and 4.17 µM (active)
3,CCCCn1c(=O)n(Cc2ccccc2F)c(=O)c2[nH]c(Cc3ccc(NC(C)=O)cc3)nc21,inactive
4,CN[C@@H]1CN(c2ccc3c(=O)c(C(=O)O)cn(-c4nccs4)c3n2)C[C@@H]1OC,0.102 µM (active)
5,COC(=O)[C@H](c1ccccc1Cl)N1CCc2sccc2C1,inactive
6,CN1CC(=O)NC1=NC(=O)Nc1cccc(Cl)c1,inactive
7,CN(C)CCN(C)C(=O)c1ccc(NC(=O)Nc2ccc(-c3nc(N4CCOCC4)c4ccn(CC(F)(F)F)c4n3)cc2)cc1,0.0209 µM (active)
8,CCCCC(C)(C)[C@H](O)C=C[C@H]1[C@H](O)CC(=O)[C@H]1CC=CCCCC(=O)O,inactive
9,Cc1nc(NC(=O)N2CCC[C@@H]2C(N)=O)sc1-c1csc(C(C)(C)C)n1,7.31 µM (active)
10,CCC[C@H](Nc1nc(-c2ccc(NC(=O)NCC)c(OC)c2)ncc1C)c1cccnc1,0.0263 µM (active)
11,CO[C@@H]1C(N(C)C(=O)c2ccccc2)C[C@H]2O[C@]1(C)n1c3ccccc3c3c4c(c5c6ccccc6n2c5c31)C(=O)NC4=O (stereo not given in full),1.66 µM (active)
12,Cc1cnc(CNC(=O)c2c(=O)c3ccc(N4CCCN(C)CC4)nc3n3c2sc2ccccc23)cn1,0.152 µM (active)
13,O=C1NC(=O)C(c2cnc3ccccn23)=C1c1cn2c3c(cccc13)CN(C(=O)N1CCOCC1)CC2,0.0148 µM (active)
14,CC(C)(CO)[C@@H](O)C(=O)NCCC(=O)O,inactive
15,O=C(O)CCNc1cc(N2CCc3ccccc3CC2)nc(-c2ccccn2)n1,inactive
16,O=C(NCCCCN1CCOCC1)c1cc2ccccc2o1,inactive
17,COc1cc([C@@H]2c3cc4c(cc3[C@@H](O[C@@H]3O[C@@H]5CO[C@@H](C)O[C@@H]5[C@H](O)[C@@H]3O)[C@H]3COC(=O)[C@H]23)OCO4)cc(OC)c1O,0.263 µM (active)
18,CCOC(=O)N1c2ccc(C(F)(F)F)cc2[C@@H](N(Cc2cc(C(F)(F)F)cc(C(F)(F)F)c2)C(=O)OC)C[C@H]1CC,inactive
19,NC[C@H]1O[C@H](O[C@@H]2[C@@H](O)[C@@H](O[C@H]3O[C@H](CO)[C@@H](O)[C@H](N)[C@@H]3O)[C@H](N)C[C@@H]2N)[C@H](O)[C@@H](O)[C@H]1O,inactive
20,N#CC(c1ccnc(NCCc2cccnc2)n1)c1nc2ccccc2s1 (stereo not given),14.8 µM (active)
21,CN1CCN(c2cccc(Nc3nc4c(-c5ccc(S(C)(=O)=O)cc5)cccn4n3)c2)CC1,2.06 µM (active) and 5.9 µM (active)
22,COc1ccc2c(c1)c(C1=C(c3c[nH]c4ccccc34)C(=O)NC1=O)cn2CCCN(C)C,7.42 µM (active)
23,O=C(Nc1ncc(SCCN2CCCC2)s1)[C@]1(c2ccc(S(=O)(=O)C3CC3)cc2)C[C@@H]1C1CCCCC1,20.6 µM (active)
24,Cc1cc(NC(=O)Nc2ccc(N(C)C)cc2)c2cc(F)cc(F)c2n1,inactive
25,CN1c2ccccc2C(=O)N2CCc3c([nH]c4ccccc34)C21 (stereo not given),2.09 µM (active)
26,CN(C)N=Nc1nc[nH]c1C(N)=O,2.95 µM (active)
27,CN1CCN2c3ncccc3Cc3ccccc3C2C1 (stereo not given),inactive

# Test: Primary qHTS for inhibitors of nuclear receptor binding SET domain protein 2 (NSD2) in an RCH-ACV wild type WT cells (2C) (AID 1645877)
# Settings: RCH-ACV (leukaemia line) NSD2 WT (2C) viability, CellTiter-Glo, 72 h; series mostly up to 44.9 µM
row,SMILES,Potency
1,N#Cc1c(N(CC(=O)O)CC(=O)O)sc(C(=O)O)c1CC(=O)O,inactive
2,CCCCC(F)(F)[C@@]1(O)CC[C@H]2[C@H](CC(=O)[C@@H]2CCCCCCC(=O)O)O1,inactive
3,COc1ccc(Cn2ccc3ccc(C(=O)NO)cc32)cc1,16.3 µM (active) and 8.33 µM (active)
4,CN(C)CCCNC(=O)c1ccc(-c2cc(O)c3ncccc3c2)cc1,10.3 µM (active) and 9.34 µM (active)
5,N#CC1(c2cccc(C(=O)Nc3cc(Oc4ccc5nc(NC(=O)C6CC6)sc5n4)ccc3F)c2Cl)CC1,3.65 µM (active) and inactive
6,CCN1CCN(c2ccc(Nc3cc(N(C)C(=O)Nc4c(Cl)c(OC)cc(OC)c4Cl)ncn3)cc2)CC1,inactive
7,CN[C@@H]1CN(c2ccc3c(=O)c(C(=O)O)cn(-c4nccs4)c3n2)C[C@@H]1OC,0.0645 µM (active)
8,COC(=O)[C@H](c1ccccc1Cl)N1CCc2sccc2C1,inactive
9,CN(C)CCN(C)C(=O)c1ccc(NC(=O)Nc2ccc(-c3nc(N4CCOCC4)c4ccn(CC(F)(F)F)c4n3)cc2)cc1,0.0186 µM (active)
10,CCCCC(C)(C)[C@H](O)C=C[C@H]1[C@H](O)CC(=O)[C@H]1CC=CCCCC(=O)O,inactive
11,Cc1nc(NC(=O)N2CCC[C@@H]2C(N)=O)sc1-c1csc(C(C)(C)C)n1,7.31 µM (active)
12,CCC[C@H](Nc1nc(-c2ccc(NC(=O)NCC)c(OC)c2)ncc1C)c1cccnc1,0.0372 µM (active)
13,CO[C@@H]1C(N(C)C(=O)c2ccccc2)C[C@H]2O[C@]1(C)n1c3ccccc3c3c4c(c5c6ccccc6n2c5c31)C(=O)NC4=O (stereo not given in full),1.32 µM (active)
14,Cc1cnc(CNC(=O)c2c(=O)c3ccc(N4CCCN(C)CC4)nc3n3c2sc2ccccc23)cn1,0.121 µM (active)
15,CCOC(=O)N1c2ccc(C(F)(F)F)cc2[C@@H](N(Cc2cc(C(F)(F)F)cc(C(F)(F)F)c2)C(=O)OC)C[C@H]1CC,inactive
16,NC[C@H]1O[C@H](O[C@@H]2[C@@H](O)[C@@H](O[C@H]3O[C@H](CO)[C@@H](O)[C@H](N)[C@@H]3O)[C@H](N)C[C@@H]2N)[C@H](O)[C@@H](O)[C@H]1O,inactive
17,N#CC(c1ccnc(NCCc2cccnc2)n1)c1nc2ccccc2s1 (stereo not given),14.8 µM (active)
18,COc1nccc(-c2c(-c3ccc(F)cc3)ncn2C2CCNCC2)n1,18.6 µM (active)
19,CN1CCN(c2cccc(Nc3nc4c(-c5ccc(S(C)(=O)=O)cc5)cccn4n3)c2)CC1,1.63 µM (active) and 8.33 µM (active)
20,COc1ccc2c(c1)c(C1=C(c3c[nH]c4ccccc34)C(=O)NC1=O)cn2CCCN(C)C,6.61 µM (active)
21,CN1c2ccccc2C(=O)N2CCc3c([nH]c4ccccc34)C21 (stereo not given),1.32 µM (active)
22,CN(C)N=Nc1nc[nH]c1C(N)=O,3.72 µM (active)
23,CN1CCN2c3ncccc3Cc3ccccc3C2C1 (stereo not given),inactive
